This note sets out measurements from PubChem BioAssay (NCATS).

Each structure is given as a SMILES string. For part of these data: Potency and affinity values are given separately. Activity calls are given as the source filed them.

For assay [1] the following is noted: Ebola virus entry assay, blue channel fluorescence.
For assay [2] the following is noted: Ebola virus entry cell assay, ratio channel.
For assay [3] the following is noted: Ebola virus entry assay, reporter ratio channel; AC50: Channel type: primary unless noted; outcome: Channel type: primary unless noted.
The conditions of assay [4]: Ebola virus entry assay, blue channel (ratio component).
Assay [5] in a line: Immunotoxin (SS1P) sensitization/mitigation study. Vehicle arm (DMEM) (AID 1159513). Further: potency means the concentration at half of the fitted maximal effect. To be noted: cell viability with vehicle (DMEM); series mostly up to 46.1 µM.
Assay [6] in a line: Immunotoxin (HA22) sensitization/mitigation study. Vehicle arm (PBS) (AID 1159510). Further: potency means the concentration at half of the fitted maximal effect. To be noted: cancer cells viability with PBS vehicle (HA22 study); series mostly up to 46.1 µM.

Take `CC[C@H]1OC(=O)[C@H](C)C(=O)[C@H](C)[C@@H](O[C@@H]2O[C@H](C)C[C@H](N(C)C)[C@H]2O)[C@](C)(OC)C[C@@H](C)C(=O)[C@H](C)[C@H]2N(CCCCn3cnc(-c4cccnc4)c3)C(=O)O[C@]12C`: the compound was classed as inactive in assay [1] and in assay [2].
For the compound `CN1C(=O)C(O)N=C(c2ccccc2)c2cc(Cl)ccc21` (configuration not stated), the compound was called inactive in assay [1] and in assay [2].
For `CC(=O)S[C@@H]1CC2=CC(=O)CC[C@]2(C)[C@H]2CC[C@@]3(C)[C@@H](CC[C@@]34CCC(=O)O4)[C@H]12`, the call in assay [1] and in assay [2] was inactive.
Turning to `CC(=O)NC[C@H]1CN(c2ccc(N3CCOCC3)c(F)c2)C(=O)O1`, the result in assay [1] and in assay [2] was inactive.
Take `Cc1cc(CC(=O)O)c(C)n1-c1ccc(Cl)cc1`: the outcome in assay [3] and in assay [4] was inactive.
`CCN(CC)CCOC(=O)c1ccc(N)cc1`: the result in assay [3] and in assay [4] was inactive.
`Cc1nnc2n1-c1ccc(Cl)cc1C(c1ccccc1Cl)=NC2`: the result in assay [1] and in assay [2] was inactive.
As to `N#Cc1ccc(C(c2ccc(C#N)cc2)n2cncn2)cc1`, the compound was classed as inactive in assay [1] and in assay [2]. The Potency entry in assay [5] was “inactive”.
Take `CN1Cc2cc(C(=O)N3CCC(C4CCNCC4)CC3)ccc2NC(CC(=O)O)C1=O` (configuration not stated): the outcome in assay [3] and in assay [4] was inactive.
For the compound `Cc1cc(C(C#N)c2ccc(Cl)cc2)c(Cl)cc1NC(=O)c1cc(I)cc(I)c1O` (configuration not stated), the outcome in assay [3] and in assay [4] was inactive.
`CC(C)CN(C[C@@H](O)[C@H](Cc1ccccc1)NC(=O)O[C@H]1CO[C@H]2OCC[C@H]21)S(=O)(=O)c1ccc(N)cc1`: the compound was called inactive in assay [1] and in assay [2].
For the compound `CCCCC[C@H](O)/C=C/[C@@H]1[C@H]2C/C(=C/CCCC(=O)O)O[C@H]2C[C@H]1O`, the outcome in assay [1] and in assay [2] was inactive.
As to `Nc1nc(Cl)nc2c1ncn2[C@H]1C[C@H](O)[C@@H](CO)O1`, the compound was called inactive in assay [1] and in assay [2]. Further, the Potency in assay [6] is 9.59 µM (active); in assay [5] it was 48.1 µM (active).
On to `O=C1Nc2ccc(Cl)cc2C(c2ccccc2)=NC1O` (configuration not stated), for which the compound was classed as inactive in assay [1] and in assay [2].
Regarding `COCC1=C(C(=O)OC(C)OC(=O)OC(C)C)N2C(=O)[C@@H](NC(=O)/C(=N\OC)c3csc(N)n3)[C@H]2SC1` (some centres not stated), the compound was called inactive in assay [1] and in assay [2].
Regarding `NC(=O)[C@@H]1CCCN1C(=O)[C@H](Cc1cnc[nH]1)NC(=O)[C@@H]1CCC(=O)N1`, the compound was classed as inactive in assay [1] and in assay [2].
With `COc1ccnc(CS(=O)c2nc3cc(OC(F)F)ccc3[nH]2)c1OC` (configuration not stated), the result in assay [1] and in assay [2] was inactive.
With `CN1C(C(=O)Nc2ccccn2)=C(O)c2sccc2S1(=O)=O`, the outcome in assay [3] and in assay [4] was inactive.
Regarding `Cc1nnc2n1-c1ccc(Cl)cc1C(c1ccccc1)=NC2`, the call in assay [1] and in assay [2] was inactive.
With `C=C1C(=C/C=C2\CCC[C@]3(C)[C@@H]([C@H](C)CCCC(C)(C)O)CC[C@@H]23)C[C@@H](O)C[C@@H]1O`, the result in assay [1] and in assay [2] was inactive.
As to `CC[C@H](C)C(=O)O[C@H]1C[C@H](O)C=C2C=C[C@H](C)[C@H](CC[C@@H](O)C[C@@H](O)CC(=O)O)[C@H]21`, the compound was called inactive in assay [1] and in assay [2].
Turning to `COCCOC(=O)C1=C(C)NC(C)=C(C(=O)OC(C)C)C1c1cccc([N+](=O)[O-])c1` (configuration not stated), the outcome in assay [3] and in assay [4] was inactive.
With `O=C(N/N=C/c1ccccc1O)c1ccncc1`, the outcome in assay [3] and in assay [4] was inactive.
For the compound `CN[C@@H]1CCc2[nH]c3ccc(C(N)=O)cc3c2C1`, the call in assay [1] and in assay [2] was inactive.
As to `O=C(O)c1cc(N=Nc2ccc(O)c(C(=O)O)c2)ccc1O`, the result in assay [1] and in assay [2] was inactive.
On to `O=C(NCC(O)CO)c1c(I)c(C(=O)NCC(O)CO)c(I)c(N(CCO)C(=O)CO)c1I` (configuration not stated), for which the result in assay [3] and in assay [4] was inactive.
As to `N[C@@H](CCC(=O)N[C@@H](CS)C(=O)NCC(=O)O)C(=O)O`, the outcome in assay [3] and in assay [4] was inactive.
